Only some compounds are listed: those with a hit (about 0.4% of all), similar ones and a draw of the others.
AID504770: growth inhibitors of E. coli YBA685 in a screen for V. cholerae RctB (chromosome II replication) inhibitors; E. coli YBA685 rctB-dependent plasmid, OD600 growth, 3 h; stronger effect = lower value; z-score (test concentration not listed); actives 0.27% (n = 130,000); in the data active = z-score below about -2, passing the limit was not always enough
CapD inh: CapD enzyme inhibition | actives 0.23% (n = 140,000) | purified CapD enzyme, fluorescence intensity read-out; stronger effect = lower value | z-score (test concentration not listed); in the data active = z-score mostly below about -2.9, no sharp cut-off; inactive = mostly above about -1.9
* marks the source's active call; other numbers are inactive results; · = no result given; ! = not active in a repeat.

SMILES	AID504770	CapD inh
COc1cc(/C=C2\C(=O)NC(=O)N(c3cc(C)cc(C)c3)C2=O)cc([N+](=O)[O-])c1O	·	-2.1
COC(=O)CSc1ncnc2sc3c(c12)CCCC3	·	-0.12
O=C(Nc1ccccc1)Nc1ccc2snnc2c1	-2.6*	-0.35
CC(=O)/C=C(\O)c1ccc(Cl)cc1	-1.2	·
O=S1(=O)CCC(n2nnnc2-c2ccccc2)C1 (configuration not stated)	-2.8*	0.39
CC(=O)NC(=O)c1cc2cc(Cl)cc(Cl)c2oc1=Nc1ccc(F)cc1	·	0.5
CCCCN(CC)Cc1ccc(CNC(=S)Nc2cccc(F)c2)o1	-0.5	0.48
CN(C)c1nc(-c2ccccc2)[n+](C)s1	-4*!	-0.17
O=C(/C=C/c1ccco1)/C=C/c1ccco1	-0.85	0.035
CCc1cc(Br)ccc1NC(C)=O	-2.7*	-0.34
O=[N+]([O-])/C=C/c1c(F)cccc1Cl	·	0.67
CNc1ccc2cccc(O)c2n1	-3.3*	24
c1ccc(Oc2ccc(CN3CCCCC3)o2)cc1	-0.55	-0.01
COCCNc1nc(SCC(=O)Nc2cc(C)on2)nc2ccccc12	·	1.8
O=C(Nc1ncnc2sc3c(c12)CCC3)c1ccccc1	-0.45	-0.29
Nc1cccnc1Sc1ccccn1	·	1.2
O=C(c1ccccc1)c1cc2ccc(O)cc2oc1=O	-0.55	-6.3*
COc1ccc(C2C(C(=O)c3ccccc3)C(=O)CC(C)(O)C2C(=O)c2ccccc2)cc1 (configuration not stated)	-0.7	0
CC1COc2c(N3CCN(C)CC3)c(F)cc3c(=O)c(C(=O)N4CCN(c5ncccn5)CC4)cn1c23 (configuration not stated)	0	·
Cc1cc(C)c(C=C2C(=O)CCCC2=O)[nH]1	0.2	-7.6*
CC(=O)[O][Hg][c]1ccccc1	-5.2*	0.04
CCc1cc(C(=O)OCC(=O)Nc2ccccc2F)c2ccccc2n1	-0.25	-0.72
O=C(O)c1cccc(C(=O)O)c1Br	-3	-0.34
Cc1ccc(Cn2ccsc2=NC(=O)COC(=O)c2ccc3c(=O)n4c(nc3c2)CCC4)cc1	-0.15	·
CCOC(=O)c1sc2ncnc(Nc3ccc(OCC)cc3)c2c1C	0.1	-0.14
SMILES	AID504770	CapD inh
CCOC(=O)N1CCC(NC(=O)c2ccc(N3CC4CC(C3)c3cccc(=O)n3C4)c(NC(=O)c3cccs3)c2)CC1 (configuration not stated)	·	-0.27
O=C(NN1S(=O)(=O)c2ccccc2S1(=O)=O)c1cscn1	·	-6*
Cc1cc(N2CCc3ccccc32)n2ncnc2n1	-0.6	-4.7*
O=C1Nc2ccccc2C(O)(C(=O)N2CCC3(CC2)OCCO3)N1c1ccccc1 (configuration not stated)	0.4	-0.68
CC12CN3CC(C)(CN(C1)C3c1ccccc1)C2 (configuration not stated)	-0.75	-0.52
COc1cccc(S(=O)(=O)NCc2ccco2)c1	-0.2	0.19
Nc1c(Nc2ccc(F)cc2)sc2c(O)cc(=O)[nH]c12	-0.65	-4.1*
C=CCN1C(=O)NC(=O)/C(=C/c2ccco2)C1=O	-0.75	-0.03
O=C(CNS(=O)(=O)c1ccc2c(c1)OCCO2)c1ccc(Cl)cc1	-0.55	·
COC(=O)CCN1C(=O)/C(=C\c2ccc(O)c(OC)c2)SC1=S	0	-0.13
COc1nc(-c2ccccc2)cc(C(F)(F)F)n1	-0.75	0.12
O=C(Cc1ccccc1)NC1CCN(C(=O)c2ccco2)CC1	-0.15	0.23
O=C(O)c1cc2ccccc2cn1	·	0.46
Oc1cccc2ccc(Nc3ccccn3)nc12	1.8	-0.015
CN1CCN(S(=O)(=O)c2ccc3oc(=O)c4ncn(C)c4c3c2)CC1	-2.4*	0.15
CCc1ccc(NC(=O)COC(=O)c2ccc3c(c2)nc(C)c(=O)n3CC)cc1	-0.35	·
NCCn1ccc2ccccc21	-0.45	·
C=CCN(CC=C)C(=O)C[n+]1ccc(C(N)=O)cc1	-4*	0
Cc1cc(Cl)cc(C)c1OCCn1ccnc1	0.85	-0.81
CC(=O)O/N=C(\C(=N/OC(C)=O)c1ccccc1)c1ccccc1	·	-1.3
CCOC(=O)c1cn(C2CC2)c2c(F)c(F)c(F)cc2c1=O	-0.15	-0.075
COc1ccc(N(C(=O)C(C)C)S(=O)(=O)c2cccs2)cc1	-0.6	-7*
O=C1Nc2ccc(Br)cc2/C1=N/N1C(=O)C(O)=CC1(O)c1ccccc1 (configuration not stated)	0.45	-4.1*
Cc1ccc(C)n1NC(=O)c1ccco1	0	0.055
Cn1cc(NC(=O)NCc2ccccn2)c2ccccc2c1=O	-2*	19
SMILES	AID504770	CapD inh
CC(=O)C1=C(C)OC(N)=C(C#N)C1c1ccsc1 (configuration not stated)	·	0.98
O=C(OCc1cc(=O)n2c3c(sc2n1)CCCC3)C1CCCN1S(=O)(=O)c1ccccc1F (configuration not stated)	-0.75	·
O=C1/C(=C/c2cccs2)CCSc2ccccc21	0.05	-0.4
CC(=O)c1sc2ccccc2c1O	0.2	·
CCN1/C(=C\C(=S)Nc2ccccc2)Sc2ccccc21	0.55	-4.4*
NC(=O)COC(=O)c1n[nH]c2ccccc12	-3.5*	·
O=C(CCC1CCCCC1)Nc1ccc(-c2cn3cccnc3n2)cc1	-0.5	-4.5*
O=C1NC(=S)N/C1=C\c1cc(Br)ccc1OCc1ccc([N+](=O)[O-])cc1	·	0.38
C[C@H]1c2cccc(O)c2C(O)=C2C(=O)[C@]3(O)C(O)=C(C(N)=O)C(=O)[C@@H](N(C)C)[C@@H]3[C@@H](O)[C@@H]21	-0.25	1.3
N#CC1(C#N)[C@H](c2ccccc2F)[C@@H](C(=O)c2ccccc2)N2c3ccc4ccccc4c3C=C[C@@H]21	·	4.6
O=C(NCCN1CCN(C(=O)c2ccc(Br)cc2)CC1)C(=O)Nc1ccc(F)cc1	·	0.74
Cc1cc(C(=O)O)ccc1-c1ccc(/C=C2\SC(=S)NC2=O)o1	1.5	-9.4*
CCCn1c(SCC(=O)c2ccccc2)nnc1C(C)C	2.6	·
O=C(c1cccs1)c1no[n+]([O-])c1C(=O)c1cccs1	-6.5*	-3.5
CCOc1ccc(C(=O)N2CCc3cc(OC)c(OC)cc3C2)cc1	-0.25	5.7
Oc1ccc(-c2nc3ccccc3s2)cc1	-2.3*	·
O=C(CSc1n[nH]c(-c2ccncc2)n1)c1ccc(Cl)cc1	·	-0.52
N#Cc1cnn(-c2ccccc2)c1N	0.1	0.045
CCCCCCCCCCC(=O)OC1CCC2(C)C(=CCC3C2CCC2(C)C(C(C)CCCC(C)C)CCC32)C1 (configuration not stated)	·	0.21
CCOC(=O)N1CCC(NC(=O)CNC(=O)c2ccco2)CC1	-2.7*	-0.15
Cc1ccc(C(=O)Nc2cc(C)cc(C)c2)cc1	1.1	1
Cc1ccc(C(=O)Nc2ccc(-c3nc4cc(C)ccc4o3)cc2)cc1	1.5	7.5
N#CC1=C(SCc2ccccc2)SC(c2ccccc2O)NC1=O (configuration not stated)	-3.4*	0.51
CN(C)/C=C1\Cc2ccccc2C1=O	·	6.4
O=C(CCCn1c(SCC(=O)Nc2ccccc2C(F)(F)F)nc2ccccc2c1=O)NCCCN1CCOCC1	·	0.34
Cc1nc(SCC(=O)Nc2ccc(S(N)(=O)=O)cc2)c2c3c(sc2n1)CCCC3	·	0.95
O=C1OCCN1/N=C/c1ccc([N+](=O)[O-])o1	-4.3*	-0.03
S=c1[nH]nc(-c2ccccc2)n1/N=C/C=C/c1ccco1	0.05	-2.4

Assay outcomes as filed in PubChem BioAssay.
